Results as given in PubChem BioAssay (NCI).
About 79,000 compounds went through this panel and 15% of them were active in at least one assay; those are over-represented in the sample as a whole. Unmarked numbers belong to inactive results. Calls of active or inactive are those of the source. Cut-off read from the data, not from the text of the source: active = growth inhibition above about 70%; inactive = the rest.

Columns and labels:
[1] = NCI Yeast Anticancer Drug Screen. Data for the rad50 strain (AID 155);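 note: 0% = growth of vehicle-only cultures of the same strain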; conditions: S. cerevisiae rad50 strain growth inhibition, stronger effect = higher value
How it was run: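 Compounds were tested on a yeast strain with an engineered DNA damage repair alteration; the reported value is growth inhibition normalised to vehicle treatment.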

[2] = NCI Yeast Anticancer Drug Screen. Data for the mec2-1 strain (AID 157); conditions: S. cerevisiae mec2-1 strain, stronger effect = higher value
How it was run: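 Vehicle-treated cultures served as reference for growth inhibition of compound-exposed mec2-1 yeast.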

[3] = NCI Yeast Anticancer Drug Screen. Data for the sgs1 mgt1 strain (AID 161);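 note: 0% = growth of cultures given vehicle only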; conditions: S. cerevisiae sgs1 mgt1 strain, stronger effect = higher value
How it was run: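 Mutant yeast exposed to compound; growth scored against vehicle-only wells.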

[4] = NCI Yeast Anticancer Drug Screen. Data for the cln2 rad14 strain (AID 165);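 note: 0% = growth equal to vehicle treated cultures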; conditions: S. cerevisiae cln2 rad14 strain, stronger effect = higher value
How it was run: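 Each compound was tested on cln2 rad14 yeast. Inhibition of growth was calculated against vehicle-exposed controls.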

[5] = NCI Yeast Anticancer Drug Screen. Data for the bub3 strain (AID 167); conditions: S. cerevisiae bub3 mutant strain, stronger effect = higher value
How it was run: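 Growth of a checkpoint-deficient yeast mutant is measured after compound exposure. Values represent inhibition relative to vehicle.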

[6] = NCI Yeast Anticancer Drug Screen. Data for the mlh1 rad18 strain (AID 175); conditions: S. cerevisiae mlh1 rad18 strain growth inhibition, stronger effect = higher value
How it was run: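 Vehicle-treated cultures served as the reference for growth inhibition in a yeast strain carrying DNA damage repair alterations exposed to each compound.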

[7] = at 5.0 µM (retest, dose inferred, filed as 0.5)
[8] = at 50.0 µM (retest, dose inferred, filed as 5.0)

| SMILES | growth inhibition [1, 7] | growth inhibition [1, 8] | growth inhibition ([1]; at 50.0 µM) | growth inhibition [2, 7] | growth inhibition [2, 8] | growth inhibition ([2]; at 50.0 µM) | growth inhibition [3, 7] | growth inhibition [3, 8] | growth inhibition ([3]; at 50.0 µM) | growth inhibition [4, 7] | growth inhibition [4, 8] | growth inhibition ([4]; at 50.0 µM) | growth inhibition [5, 7] | growth inhibition [5, 8] | growth inhibition ([5]; at 50.0 µM) | growth inhibition [6, 7] | growth inhibition [6, 8] | growth inhibition ([6]; at 50.0 µM) |
| --- | --- | --- | --- | --- | --- | --- | --- | --- | --- | --- | --- | --- | --- | --- | --- | --- | --- | --- |
| CN1C(C)(C)CC(O)(C#N)CC1(C)C | 4% | 99% (active) | 98.6% (active) | 2% | 99% (active) | 99.7% (active) | 1% | 99% (active) | 99.3% (active) | -6% | 97% (active) | 99.2% (active) | -7% | 99% (active) | 99.5% (active) | 12% | 99% (active) | 99.4% (active) |
| O=C1CSC(c2ccccc2O)N1c1ccc(-n2c(-c3ccccc3)nc3ccccc3c2=O)cc1 (stereo not given) | 2% | 78% (active) | 67.3% | -1% | 39% | 64.4% | 5% | 50% | 72.5% (active) | 29% | 79% (active) | 78.5% (active) | -13% | 56% | 74.8% (active) | 0% | 81% (active) | 75.5% (active) |
| Cc1[nH]c(=O)[nH]c(=O)c1CN(C)Cc1cc(Cl)cc(Cl)c1O | -4% | 70% (active) | 53.1% | -8% | 55% | 26.9% | 0% | 95% (active) | 77.4% (active) | -3% | 43% | 22% | -8% | 46% | 30.1% | -3% | 82% (active) | 77.5% (active) |
| CCCCCCCCN1C(=O)c2ccccc2S1(=O)=O | -2% | 95% (active) | 22.9% | -4% | 96% (active) | 32.1% | -2% | 94% (active) | 73.8% (active) | -17% | 95% (active) | -27.6% | 25% | 96% (active) | 89.2% (active) | -2% | 95% (active) | 76.2% (active) |
| O=C(O)/C=C1\c2ccccc2CCC1c1ccc2ccccc2c1 (stereo not given) | 64% | 93% (active) | 99.7% (active) | 27% | 85% (active) | 99.7% (active) | 43% | 91% (active) | 99.8% (active) | 41% | 82% (active) | 99.3% (active) | 47% | 85% (active) | 99.8% (active) | 54% | 93% (active) | 99.5% (active) |
| CNC(=O)OCc1c(COC(=O)NC)c(-c2ccc(OC)cc2)n2c1CCC2 | 28% | 33% | 28.4% | 19% | 21% | 74.9% (active) | 44% | 68% | 70.9% (active) | 38% | 43% | 73.7% (active) | 50% | 46% | 48.4% | 23% | 32% | 92.6% (active) |
| NC(=O)Nc1cc(=O)[nH]c(=S)[nH]1 | -2% | -2% | 6.9% | 4% | -1% | 8.65% | 0% | 0% | -9.9% | -1% | -5% | 5.05% | -1% | -4% | 42.4% | -3% | -2% | -23.1% |
| CC1=C(Br)S(=O)(=O)N(c2ccccc2)C(CBr)=C1Br | 57% | 95% (active) | 19.8% | 41% | 97% (active) | 18.1% | 81% (active) | 99% (active) | 16.9% | 26% | 95% (active) | 5.05% | 53% | 96% (active) | 27.7% | 70% (active) | 93% (active) | 50.1% |
| O=C1NC(=O)c2cccc3cccc1c23 | 20% | 68% | 88.4% (active) | 7% | 25% | 52.6% | 4% | 37% | 80.3% (active) | -5% | 20% | 64.5% | 3% | 22% | 63.1% | 7% | 55% | 84.5% (active) |
| Cc1ccc2c(c1)nc1n2C(N)=Nc2ccccc2S1 | 14% | 47% | 65.5% | -14% | 28% | 45.3% | -5% | 45% | 68.6% | -10% | 17% | 37.8% | -16% | 47% | 75.2% (active) | 0% | 40% | 57.2% |
| Cc1ccccc1C1SCc2nc3ccccc3n21 (stereo not given) | -9% | -7% | -17.1% | -3% | -4% | 8.3% | -5% | 1% | 14.7% | -13% | -20% | 75.3% (active) | -4% | -1% | -6.4% | -9% | -9% | -25.1% |
| CC(C)SC(=S)Nc1cc(C(F)(F)F)ccc1Cl | -2% | 99% (active) | 99.5% (active) | 2% | 98% (active) | 99.7% (active) | 0% | 100% (active) | 99.6% (active) | -15% | 98% (active) | 99.4% (active) | 2% | 91% (active) | 99.5% (active) | 0% | 97% (active) | 99.5% (active) |
| C1C[OH+]CC[OH+]CCNCC[OH+]CC[OH+]CCN1.[Cl-].[Pt+4] | 34% | 34% | 86.8% (active) | 34% | 34% | 87.4% (active) | 29% | 29% | 84.8% (active) | 29% | 29% | 87.1% (active) | 10% | 10% | 86.2% (active) | 43% | 43% | 84.2% (active) |
| CCN(CC)CCSCCCNc1cc(C)nc2c1ccc1c2ccc2c(NCCCSCCN(CC)CC)cc(C)nc21 | 5% | 92% (active) | 97.3% (active) | 3% | 70% (active) | 97.4% (active) | -2% | 49% | 97.8% (active) | -3% | 42% | 72.5% (active) | 4% | 67% | 94.4% (active) | 8% | 94% (active) | 95.8% (active) |
| CCCCCCCCCCCC[S+](C)C | 31% | 52% | 44.9% | 23% | 80% (active) | 78.3% (active) | 36% | 83% (active) | 89.5% (active) | 17% | 26% | 41% | 41% | 74% (active) | 90.2% (active) | 30% | 76% (active) | 6.8% |
| Cc1nc(Nc2ccc(Cl)cc2)sc1C(=O)Nc1cccc2c(=O)[nH][nH]c(=O)c12 | 13% | 13% | 83% (active) | 6% | 6% | 90.8% (active) | 9% | 9% | 91% (active) | 3% | 3% | 87.5% (active) | 11% | 11% | 91.1% (active) | 14% | 14% | 89.7% (active) |
| CCOC(=O)C(C(=O)O)(C(c1ccccc1)c1ccccc1)C(c1ccccc1)c1ccccc1 | 97% (active) | 98% (active) | 98.5% (active) | 100% (active) | 100% (active) | 99.5% (active) | 98% (active) | 99% (active) | 98.4% (active) | 98% (active) | 99% (active) | 98.9% (active) | 98% (active) | 98% (active) | 98.3% (active) | 99% (active) | 99% (active) | 99% (active) |
| O=C(CC(=O)C(F)(F)F)c1ccc(-c2ccccc2)cc1 | 27% | 99% (active) | 97% (active) | 45% | 99% (active) | 98.2% (active) | 39% | 99% (active) | 98% (active) | 14% | 98% (active) | 97.8% (active) | 36% | 99% (active) | 97.2% (active) | 45% | 99% (active) | 98.7% (active) |
| O=C(O)C(=O)Cc1ccccc1[N+](=O)[O-] | -3% | 36% | 75.4% (active) | 1% | 1% | 4.9% | -3% | 28% | 68.3% | 1% | 3% | -18.6% | -10% | 10% | 20.5% | -2% | 24% | 68.2% |
| CCOC(=O)C(=O)NNc1ccccc1 | 22% | 89% (active) | 97.8% (active) | 3% | 82% (active) | 94.8% (active) | 13% | 61% | 98.7% (active) | -1% | 57% | 92.7% (active) | 17% | 96% (active) | 97.5% (active) | 31% | 95% (active) | 98.9% (active) |
